Rows were chosen to be rich in hits. Some 4.9% of all compounds tested hit in one or more screens of this group.
MPTP block = mitochondrial permeability transition pore inhibitors, primary screen, biochemical, isolated mouse mitochondria, absorbance | Ca2+ swelling absorbance, 30 min | inhibition, % at 10 µM | 1.4% of 360,000 active;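 active = inhibition of 50% or more, scaled per plate between neutral and stimulator controls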
HSF1 inh = HSF1 inhibitors in luciferase reporter cells, primary screen, cell-based, NIH3T3, luminescence. NIH3T3-HGL HSE-luciferase, MG132-induced, luminescence 8 h; hits give low values. activity change, negative = inhibition, % at 7.5 µM (by protocol). 0.77% of 300,000 active;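 active = more than half of replicate wells show activity change below -50%, luminescence cut by over half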;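 also: luciferase reports HSF-1 transcriptional activity via heat shock element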
HSP90 refold inh = HSP90 inhibitors, primary screen, cell lysate, luminescence; 0.91% of 290,000 active; Heat shock protein HSP 90 (rabbit reticulocyte lysate; luciferase refolding); AID 1789, 2009; inhibition, % at 5.6 µM; Rabbit reticulocyte lysate, luciferase refolding luminescence, 3 h;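 active = inhibition above the screen-wide mean plus 3 SD, computed separately per campaign, cut at about 16% in these data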;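 also: inhibitors lower the luminescence because luciferase stays unfolded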
HSF1 activator = HSF-1 activators, primary screen, NIH3T3-HGL cells, MG132 stress, luminescence, single point; 1.7% of 300,000 active; NIH3T3-HGL HSF-1 luciferase reporter, 8 h; 100% = twice DMSO control signal; activation, % at 9 µM;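 active = mean replicate activation of at least 50% with a set share of replicates each reaching 50%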
Platelet DG rel = inhibitors of platelet dense granule secretion, primary screen, cell-based, MLPCN, human platelets | AID 1663, 2009 | human platelet-rich plasma, SFLLRN dense granule ATP release, luminescence | 0.22% of 300,000 active | inhibition, %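 (compounds screened at 7.5 µM in platelet-rich plasma)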;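 active = mean replicate score, as percent of positive control, at or above 50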
dFosB activator = activators of delta FosB homodimer, primary screen, biochemical, fluorescence polarization, TAMRA-CDK5 oligo, single point; 0.99% of 340,000 active; activation, % at 25 µM; purified delta FosB; percent of positive-control signal above neutral wells;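 active = mean activation above about 17%, with every replicate also reaching it, limit read from the data, passing the limit was not always enough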
Target sequence (P13346 whole entry, looked up): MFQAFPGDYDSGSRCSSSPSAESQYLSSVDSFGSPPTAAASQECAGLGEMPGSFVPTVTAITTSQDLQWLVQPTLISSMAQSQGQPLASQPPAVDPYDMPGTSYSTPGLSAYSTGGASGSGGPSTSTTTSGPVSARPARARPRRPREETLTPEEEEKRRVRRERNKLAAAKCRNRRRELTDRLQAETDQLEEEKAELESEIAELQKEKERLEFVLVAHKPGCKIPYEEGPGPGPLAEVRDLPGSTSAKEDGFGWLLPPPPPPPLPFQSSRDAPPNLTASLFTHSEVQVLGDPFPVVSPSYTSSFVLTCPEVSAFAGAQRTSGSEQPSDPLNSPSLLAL
Rh123 counter = fluorescence retest of MPTP screen hits in isolated mitochondria, single concentration; shares compounds with MPTP block; membrane potential, Rhodamine 123 fluorescence; inhibition, % at 10 µM; 78% of 5,000 active; in the data active = inhibition above about 22%
MPTP swell DR = mitochondrial permeability transition pore inhibitors, dose response, biochemical, absorbance, uHTS hits. shares compounds with MPTP block. isolated mitochondria swelling. 58% of 780 active. IC50, µM; in the data active = IC50 below about 20 µM
MPTP counter DR = fluorescent counter-screen in isolated mitochondria, dose response, counter-screen for MPTP inhibitor project, biochemical, fluorescence, uHTS hits; shares compounds with MPTP block; isolated mitochondria counterscreen, fluorescence read-out; IC50, µM; 49% of 780 active; AID 651564, 2012; in the data active = IC50 below about 80 µM
Of the large screens only hits and unclear results are named; the others gave an inactive call (follow-up assays come after a bar, where shown).

COc1cccc(CCN2CCC(CNS(=O)(=O)c3cc(-c4cc(C)no4)ccc3C)CC2)c1	MPTP block 79 | Rh123 counter inactive | MPTP swell DR 6.8 | MPTP counter DR 24
O=C(CCl)N(C1CCCC1)C1CCS(=O)(=O)C1 (stereo unspecified)	none
O=C(O)Cc1ccc(NC(=O)c2ccc(NC(=O)c3ccco3)cc2)cc1	none
CCCNC(=O)c1cc(S(=O)(=O)N2CCc3ccccc32)cn1C	MPTP block 71 | Rh123 counter 44
COc1ccc(-c2nc(CS(=O)CC(=O)NCc3ccc(Cl)cc3)c(C)o2)cc1OC (stereo unspecified)	none
CCOC(=O)Cn1nc(C)c(NC(=O)c2ccc(Cl)c([N+](=O)[O-])c2)c1C	MPTP block 61.0 | Rh123 counter 77.3
CCOC(=O)c1ccc(Oc2cn[nH]c2-c2ccc(O)cc2O)cc1	MPTP block 54.7 | Rh123 counter 26.3
COC(=O)[C@@]1(Cc2ccc(F)cc2)[C@H]2c3cc(C(=O)N(C)C)n(Cc4ccc(OC(F)(F)F)cc4)c3C[C@H]2CN1C(=O)c1ccccc1	none (no result: MPTP block, dFosB activator)
CCN(CC)S(=O)(=O)c1ccc(C)c(NC(=S)Nc2cccc(S(=O)(=O)N3CCCCCC3)c2)c1	MPTP block 76, HSF1 activator 56 | Rh123 counter 78
Cn1c2c(c(=O)n(C)c1=O)C(C(F)(F)F)(C(F)(F)F)N=C(CCC1CCCCC1)N2	MPTP block 94 | Rh123 counter 79
CCCCCc1ccc(CC(=O)Nn2c(C)nc3ccccc3c2=O)cc1	MPTP block 72 | Rh123 counter 68
COC(=O)c1sc(NC(=O)COc2cccc(C)c2)nc1C	none
Cc1ccc(NC(=O)CSc2nnc(-c3cccnc3)s2)cc1	none
CC1=CC(C)(C)N(C(=O)CNC2CCCC2)c2cc(C)ccc21	HSF1 activator inconclusive
COc1ccc(-c2n[nH]c(C(F)(F)F)c2-c2cc3ccccc3o2)c(O)c1	MPTP block 55 (no result: HSF1 inh, HSF1 activator) | Rh123 counter 60
O=C(Nc1cccc(Cl)c1)Nc1nc(-c2ccccc2)cs1	MPTP block 94.2 | Rh123 counter 83.1
O=C(NNC(=O)c1cc2cc(Br)ccc2oc1=O)c1ccc(O)cc1	none
O=[N+]([O-])c1ccc(Nc2nc(NCCO)nc(N3CCCC3)n2)cc1	none
O=C1Nc2cc(C(=O)NCCCN3CCCC3)ccc2S/C1=C/c1ccccc1F	none
COc1ccc(C(=O)COC(=O)c2ccccc2NS(=O)(=O)c2ccc(O)c([N+](=O)[O-])c2)cc1	MPTP block 70.7 | Rh123 counter 51.0
O=C(CSc1nnc2c(n1)[nH]c1ccccc12)Nc1cccc(S(=O)(=O)N2CCOCC2)c1	MPTP block 52 | Rh123 counter 35
Cc1ccc(Cc2c(C)c(C#N)c3[nH]c4ccccc4n3c2=O)cc1	MPTP block 89 | Rh123 counter 70
COc1cc2c3c(n(C)c(=O)c2cc1OC)-c1cc2c(cc1C3=O)OCO2	none (no result: HSF1 inh, HSP90 refold inh, HSF1 activator, Platelet DG rel)
CC(=O)c1sc(NC(=O)C2CCN(c3ncnc4sc(C)c(C)c34)CC2)nc1-c1ccccc1	none (no result: HSP90 refold inh)
CCOC(=O)CN1CCC(C2(c3cc4ccccc4[nH]3)OCCO2)CC1	none (no result: HSF1 inh, HSP90 refold inh, HSF1 activator, Platelet DG rel, dFosB activator)
COc1cc(NC(=O)c2ccccc2F)c(OC)cc1NC(=O)CN1CCCCC1	none
Cc1ccc(-c2csc(N3CCC(NS(=O)(=O)c4ccc5c(c4)OCCO5)CC3)n2)cc1	MPTP block 95.1 | Rh123 counter 95.3
CCn1nccc1C(=O)Nc1cc(Cl)cc(Cl)c1	MPTP block 66.2 | Rh123 counter 75.3
Clc1ccc2c(N/N=C/c3cccc(Br)c3)ccnc2c1	MPTP block 62, dFosB activator 52 | Rh123 counter 94
Cc1cccn2c(=O)c3cc(C(=O)NC4CCCC4)sc3nc12	none
Cc1ccc(Oc2cc([N+](=O)[O-])cc3c2C(=O)Nc2ccccc2O3)cc1	MPTP block 56.2 | Rh123 counter 28.6
Nc1ccc(C(=O)N/N=C\c2ccc(OC(=O)c3ccccc3Cl)cc2)cc1	none
O=[N+]([O-])c1ccc(N/N=C/c2sc(N3CCOCC3)nc2-c2ccccc2)c(S(=O)(=O)Nc2ccc(Cl)cc2)c1	MPTP block 86.5 | Rh123 counter 76.0
CN(C(=O)c1cncc(Br)c1)C1C2CC3CC(C2)CC1C3 (stereo unspecified)	none
Cc1ccc(F)cc1NCC(=O)Nc1ccc(Cl)cc1F	none
Cc1ccc(-c2nc3c(Cl)cc(C(F)(F)F)cn3c2Cc2ccccc2)cc1	none (no result: HSF1 inh, HSP90 refold inh, HSF1 activator, Platelet DG rel, dFosB activator)
CN(C)S(=O)(=O)c1ccc(-c2csc(N/N=C/c3ccco3)n2)cc1	none
CNCCCC1c2ccccc2C=Cc2ccccc21	none
CCCCCCCCCc1nc2sc3c(c2c(=O)n1NC(=O)c1ccc([N+](=O)[O-])cc1)CC(C)(C)OC3	MPTP block 97.6 | Rh123 counter 64.2
COc1ccc(C2=C/C(=C\c3cccc(OC(C)=O)c3)C(=O)O2)cc1	MPTP block 56.7 | Rh123 counter 60.4
COc1cc([N+](=O)[O-])ccc1NC(=O)Nc1cccnc1	none
O=C(Nc1ccc([N+](=O)[O-])cc1)C1CC1(c1ccccc1)c1ccccc1 (stereo unspecified)	MPTP block 92.1 | Rh123 counter 86.7
O=C(Nc1nc(-c2ccccc2)cs1)c1ccccc1NS(=O)(=O)c1ccc(F)cc1	MPTP block 93.1 | Rh123 counter 34.7
O=C(O)CSc1nnc(NC(=O)CN2CCOCC2)s1	none
CC(C)(C#N)NC(=O)C1CCCN1S(=O)(=O)c1ccc2ccccc2c1 (stereo unspecified)	none
NS(=O)(=O)c1ccc(CCNCc2cc(Cl)ccc2OCc2ccccc2)cc1	none
O=C(CSc1nc2ccccc2o1)Nc1nc2c(s1)CCCC2	MPTP block 84 (no result: HSF1 inh, HSP90 refold inh, HSF1 activator, Platelet DG rel) | Rh123 counter 64
O=C(COC(=O)[C@H](Cc1c[nH]c2ccccc12)NC(=O)c1ccc(Cl)cc1)Nc1ccc2c(c1)OCO2	none
CCOc1ccc(-c2nc(-c3cccnc3)no2)cc1	none
COc1ccccc1NC(=O)COc1ccc(C(=O)NCc2ccccc2)cc1OC	none (no result: HSF1 inh, HSP90 refold inh, HSF1 activator, Platelet DG rel)

Compound activity from PubChem.
